For assay [1], the target named is Mitogen-activated protein kinase 10 (Mus musculus) (UniProt Q61831). The assay is described as follows: JNK3 AlphaScreen Assay (AID 530; active = well fitted curve in either direction with a large enough effect, not every such curve was filed as active;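 also: kinase came from lysate of stimulated human HepG2 cells; signal reports phosphorylation of biotinylated GST-cJun 1-79 at Ser73 with 10 µM ATP; % is scaled to controls: 0 for no effect and ±100 for the full control effect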). In short, it runs like this: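 Biotinylated GST-cJun(1-79) served as substrate for JNK3 in HepG2 lysates stimulated with IL-1beta and TNF-alpha. ATP was 10 uM final, pH 7.6. Ser73 phosphorylation was quantified by AlphaScreen (680 nm excitation).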

Assay [2] is described as follows: Cell Viability - N2a (AID 540).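 Also: plate controls were DMSO alone for no effect and tamoxifen control for full effect; nearly all actives have a fitted effect of over 45% in size.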 In short, it runs like this:
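N2a mouse neuroblastoma, 1500 cells/well, 5 hr settle; compound 40 hr, 37 °C; CellTiter-Glo 20 min RT; luminescence; Hill-fit AC50.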

The nature of assay [3]: Cell Viability - HUV-EC-C (AID 542).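 Also: cells exposed to compound for 40 hours; nearly all actives have a fitted effect of over 35% in size.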 Also: potency is read from the fitted curve at half-maximal effect. As to activity change, negative = cytotoxicity: % is scaled to controls: 0 for no effect and ±100 for the full control effect. The procedure, abridged: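 Luminescent ATP read-out (CellTiter-Glo, 20 min room temperature) after 40 hr compound treatment of HUV-EC-C cells at 37 °C. Concentration-response data fitted with the standard Hill equation to give AC50; tamoxifen and doxorubicin served as positive controls.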
Assay [4] in a line: Cell Viability - H-4-II-E (AID 543).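 Also: cells exposed to compound for 40 hours; % is scaled to controls: 0 for no effect and ±100 for the full control effect; nearly all actives have a fitted effect of over 35% in size.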 In short, it runs like this: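 qHTS, rat hepatoma H-4-II-E, 1500 cells/well; 40 hr compound exposure, 37 °C; CellTiter-Glo ATP luminescence after 20 min RT; AC50 by standard Hill fit.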
Assay [5] in a line: Cell Viability - SH-SY5Y (AID 544).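 Also: cells exposed to compound for 40 hours; nearly all actives have a fitted effect of over 55% in size.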 Also: potency is read from the fitted curve at half-maximal effect. The procedure, abridged:
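SH-SY5Y, 1500 cells/well, 5 hr pre-incubation 37 °C; cpd 40 hr 37 °C; CellTiter-Glo 20 min RT; luminescence (ATP) read. qHTS concentration-response, Hill fit → AC50. Tamoxifen, doxorubicin as positive controls.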

Assay [6] can be described thus: Cell Viability - Renal Proximal Tubule (AID 545).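 Also: cells exposed to compound for 40 hours; nearly all actives have a fitted effect of over 40% in size.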 In short, it runs like this: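 Cytotoxicity is scored as a concentration-dependent drop in cellular ATP in primary rat renal proximal tubule cells exposed for 40 hr. AC50 derives from Hill modelling.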
Assay [7] can be described thus: Cell Viability - Mesenchymal (AID 546).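 Also: cells exposed to compound for 40 hours before reading.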 In short, it runs like this: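 In this qHTS cytotoxicity format, glomerulus-derived human mesenchymal kidney cells received compound for 40 hr, then luciferase-based ATP quantitation. Concentration-response data were fitted with the Hill equation.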
Assay [8] can be described thus: Cellular Toxicity (caspase-3) HepG2 (AID 654).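 Also: cells exposed to compound for 16 hours before reading; 0% = DMSO alone and 100% = caspase signal from 100 µM tamoxifen.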 In short, it runs like this:
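Luminescent Caspase-Glo 3/7 readout after 16 hr compound exposure of human hepatocellular carcinoma HepG2 cells at 37 °C; qHTS concentration-response, normalized DMSO = 0%, 100 uM tamoxifen = 100%; AC50 by standard Hill equation.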

A short description of assay [9]: Cellular Toxicity (caspase-3) Jurkat (AID 655).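 Also: cells exposed to compound for 16 h at 37 °C before reading.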 Conditions: Jurkat caspase-3 activation, luminescence, DMSO = 0%, tamoxifen = 100%; at 92.2 µM (top of the series). The procedure, abridged:
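Caspase 3/7 activation is scored as increased luminescence in Jurkat cells cultured with compound for 16 hours in complete medium. AC50 values come from Hill fits of qHTS concentration-response data normalized to DMSO and 100 uM tamoxifen controls.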

Assay [10] can be described thus: Cellular Toxicity (caspase-3) HUV-EC-C (AID 656). Also: potency is read from the fitted curve at half-maximal effect. In short, it runs like this:
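Read-out: luminescence proportional to caspase 3/7 activity, measured 20 min after adding Caspase-Glo 3/7 reagent. Cells (HUV-EC-C) had received compound for 16 hr at 37°C. Increases relative to DMSO and 100 uM tamoxifen gave concentration-response AC50 values.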

A short description of assay [11]: Cellular Toxicity (caspase-3) SHSY5Y (AID 657).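 Also: cells exposed to compound for 16 hours at 37 °C.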 In short, it runs like this:
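Cells plated and incubated 5 h at 37 °C, dosed over a concentration range, incubated 16 h, then given Caspase-Glo 3/7 reagent for 1 h at room temperature before luminescence reading. Staurosporine (10 uM) defined full stimulation.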

Assay [12] in a line: Cellular Toxicity (caspase-3) BJ (AID 658).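 Also: 0% = DMSO basal and 100% = 10 µM staurosporine.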 In short, it runs like this:
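Plated BJ cells (1000/well) rested 5 hr, received compound for 16 hr at 37 °C, then Caspase-Glo 3/7 reagent for 1 hr at room temperature before luminescence reading.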

Assay [13] is described as follows: Cellular Toxicity (caspase-3) MRC-5 (AID 659).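 Also: 0% = DMSO basal and 100% = 10 µM staurosporine.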 In short, it runs like this: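 Apoptosis readout in MRC-5 cells: luciferase light generated after caspase 3/7 cleaves a peptide-aminoluciferin substrate, measured post 16 hr compound incubation at 37 °C.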
Assay [14] is described as follows: Cellular Toxicity (caspase-3) Mesangial (AID 660).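 Also: cells exposed to compound for 16 h before the caspase read.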 In short, it runs like this: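 Luminescent Caspase-Glo 3/7 readout (aminoluciferin substrate cleavage, 20 min RT) after 16 h compound exposure at 37 °C of normal human mesangial cells. Signal increase normalized between DMSO basal and 100 uM tamoxifen; Hill-equation AC50.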
A short description of assay [15]: Cellular Toxicity (caspase-3) SK-N-SH (AID 661).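 Also: 0% = DMSO basal and 100% = 10 µM staurosporine.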 The procedure, abridged:
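Luminescent Caspase-Glo 3/7 read-out after 16 hr compound exposure of SK-N-SH neuroblastoma cells at 37 °C. Signal increase normalized to DMSO (basal) and 10 uM staurosporine (100%); AC50 from Hill equation fits of qHTS concentration-response data.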

Assay [16] can be described thus: Cellular Toxicity (caspase-3) H-4-II-E (AID 663).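 Also: cells exposed to compound for 16 hr before readout.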 The procedure, abridged:
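Caspase 3/7 activation measured in H-4-II-E cells in complete culture medium after 16 hr treatment at 37 °C, using luciferase-coupled substrate readout; AC50 values come from Hill-equation fits of normalized concentration-response data.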

The nature of assay [17]: Cellular Toxicity (caspase-3) Hek293 (AID 664).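 Also: cells exposed to compound for 16 h at 37 °C before readout.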 The procedure, abridged: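 Luminescent Caspase-Glo 3/7 readout (aminoluciferin release) in HEK293 cells after 16 h compound treatment, 37 °C. Normalization: DMSO = basal, 100 uM tamoxifen = 100% stimulation. Concentration-response fitted with standard Hill equation for AC50.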
In assay [18] the target is Glucocorticoid receptor (Homo sapiens) (UniProt P04150). As to the kind of experiment: GR-EFC Redistribution (AID 451; calls by dose curve; also: potency is read from the fitted curve at half-maximal effect). Conditions: CHO-K1 GR-EFC translocation, beta-gal luminescence, 2 h. In short, it runs like this:
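CHO-K1 cells stably expressing nuclear-localized β-gal enzyme acceptor and GR fused C-terminally to the enzyme donor fragment; ligand-driven nuclear translocation restores β-gal by complementation. Compounds titrated up to 46 uM final, 2 h at 37 °C; luminescence read.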

Assay [19] addresses 3',5'-cyclic-AMP phosphodiesterase 4B (Homo sapiens) (UniProt Q07343). The assay is described as follows: qHTS Assay for Inhibitors of PDE-IV (AID 607; active = well fitted activation curve with a large enough effect in the main read-out, with a control signal flat, not every such curve was filed as active; also: % of control where 0% means no effect). The procedure, abridged: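 HEK293 ACTOne cells with CNG channel (1000/well), endogenous PDE4; membrane potential dye, compounds up to 22.9 uM final. Fluorescence Ex 535/Em 590; RO 20-1724 (100 uM final) as reference.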
For orientation: qHTS replaces the single test concentration by a dilution series.

Assay [20] in a line: Cell Viability - NIH 3T3 (AID 541).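 Also: cells exposed to compound for 40 hours; plate controls were DMSO alone for no effect and tamoxifen positive control for full effect; nearly all actives have a fitted effect of over 25% in size.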 Conditions: NIH 3T3 cell viability, qHTS; at 92.2 µM (top of the series). The procedure, abridged: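 qHTS format; 40 hr compound exposure, 37 °C; CellTiter-Glo luminescence (cellular ATP) read-out after 20 min at RT. Decrease in ATP = cytotoxicity; AC50 from standard Hill fit.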

The source of these data is PubChem BioAssay (NCATS).

Structures are written as SMILES. Values without a mark were called inactive. Records with an inconclusive call do not appear. Active and inactive are the calls of the source. Unless noted, calls follow the shape of the dose curve; as a rule, active = well fitted curve in the direction sought with a large enough effect; inconclusive = small, poorly fitted or top-dose-only effect, or another doubt; inactive = no such curve, though single readings can be large; an effect the other way counts as inactive or inconclusive.

Glucocorticoid receptor (Homo sapiens), sequence (P04150 whole entry, looked up, the tested form may be a part): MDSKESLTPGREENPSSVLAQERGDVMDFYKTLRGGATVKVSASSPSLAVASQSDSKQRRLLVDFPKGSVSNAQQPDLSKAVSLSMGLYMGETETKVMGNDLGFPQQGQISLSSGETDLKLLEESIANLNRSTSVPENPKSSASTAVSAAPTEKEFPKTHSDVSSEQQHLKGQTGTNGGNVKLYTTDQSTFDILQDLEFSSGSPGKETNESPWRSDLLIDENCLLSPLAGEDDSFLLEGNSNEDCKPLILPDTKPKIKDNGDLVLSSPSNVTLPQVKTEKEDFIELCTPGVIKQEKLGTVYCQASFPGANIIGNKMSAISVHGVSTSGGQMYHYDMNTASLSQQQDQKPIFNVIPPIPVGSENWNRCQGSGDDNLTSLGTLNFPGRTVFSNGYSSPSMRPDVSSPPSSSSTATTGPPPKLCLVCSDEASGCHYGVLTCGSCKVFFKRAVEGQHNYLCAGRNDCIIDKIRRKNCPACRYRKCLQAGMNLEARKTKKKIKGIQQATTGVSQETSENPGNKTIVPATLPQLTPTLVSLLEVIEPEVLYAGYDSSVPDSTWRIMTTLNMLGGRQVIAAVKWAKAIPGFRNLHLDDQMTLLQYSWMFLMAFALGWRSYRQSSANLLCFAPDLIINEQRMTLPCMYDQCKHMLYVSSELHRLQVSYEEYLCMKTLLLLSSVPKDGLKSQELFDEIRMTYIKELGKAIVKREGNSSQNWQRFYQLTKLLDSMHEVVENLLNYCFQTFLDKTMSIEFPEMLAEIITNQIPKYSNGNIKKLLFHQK
3',5'-cyclic-AMP phosphodiesterase 4B (Homo sapiens), sequence (Q07343 whole entry, looked up): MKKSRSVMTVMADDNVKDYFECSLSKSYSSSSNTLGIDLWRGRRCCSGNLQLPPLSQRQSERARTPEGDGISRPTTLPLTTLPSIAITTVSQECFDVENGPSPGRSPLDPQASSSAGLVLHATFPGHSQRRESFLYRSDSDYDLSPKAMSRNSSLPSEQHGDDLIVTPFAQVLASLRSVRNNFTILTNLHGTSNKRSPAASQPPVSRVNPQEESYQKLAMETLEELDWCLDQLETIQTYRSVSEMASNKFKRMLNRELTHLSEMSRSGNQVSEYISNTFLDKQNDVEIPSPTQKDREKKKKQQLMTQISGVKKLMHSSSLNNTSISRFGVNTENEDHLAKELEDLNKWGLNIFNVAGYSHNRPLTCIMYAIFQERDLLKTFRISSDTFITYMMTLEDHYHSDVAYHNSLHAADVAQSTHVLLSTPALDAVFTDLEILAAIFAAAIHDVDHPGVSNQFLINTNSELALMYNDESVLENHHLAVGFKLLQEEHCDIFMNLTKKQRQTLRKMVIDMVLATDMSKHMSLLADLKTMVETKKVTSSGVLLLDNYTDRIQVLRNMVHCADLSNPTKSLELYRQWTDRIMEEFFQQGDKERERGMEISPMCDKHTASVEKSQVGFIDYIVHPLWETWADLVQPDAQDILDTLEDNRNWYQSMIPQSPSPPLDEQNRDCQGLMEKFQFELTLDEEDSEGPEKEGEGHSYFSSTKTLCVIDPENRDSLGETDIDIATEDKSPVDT

Consider `C[C@]1(O)CC[C@H]2[C@@H]3CCC4=CC(=O)CC[C@]4(C)[C@@]3(F)[C@@H](O)C[C@@]21C`, for which the result in assay [1], in assay [2], in assay [6], in assay [7], in assay [8] and in assay [11] was inactive. The outcome in [12], in [13], in assay [14], in assay [15], in assay [16] and in assay [17] was inactive. In addition, the Potency entry in assay [3], in assay [4], in [5] and in assay [10] was “inactive” throughout. Moreover, the caspase-3 activation in assay [9] was -1.66%.
`CNC(C)(C)Cc1ccccc1`: the Potency in assay [18] was above 20.6 µM. Also, the outcome in assay [1] and in assay [19] was inactive.
With `CCCC(C)(COC(N)=O)COC(N)=O`, the molecule was called inactive in assay [2], in [6], in [7], in assay [8], in assay [11] and in assay [12]. In addition, the call in assay [13], in [14], in assay [15], in assay [16] and in assay [17] was inactive. For the same molecule, the activity change, negative = cytotoxicity in assay [20] is -19.1%. For the same molecule, the Potency result in [3], in assay [4], in assay [5] and in assay [10] was “inactive” throughout. The caspase-3 activation in assay [9] was 0.151%.
`CCOC(=O)CC(SP(=S)(OC)OC)C(=O)OCC` (centres undefined): the molecule was called inactive in assay [1], in assay [2], in assay [6], in assay [7], in assay [8] and in assay [11]. The molecule was classed as inactive in assay [12], in assay [13], in assay [14], in assay [15], in assay [16] and in assay [17]. The activity change, negative = cytotoxicity in [20] was -25.9%. The Potency result in assay [3], in assay [4] and in assay [10] was “inactive” each time. In addition, in [5], the Potency is 12.6 µM (active). Also, the caspase-3 activation in assay [9] was -0.413%.
For the molecule `COc1c2c(cc3c1OCO3)CCN(C)C2`, the Potency in assay [18] is above 20.6 µM. The molecule was classed as inactive in [1] and in assay [19].
`Clc1ccc(C(c2ccc(Cl)cc2)C(Cl)(Cl)Cl)cc1`: the activity change, negative = cytotoxicity in [20] was -24.2%. Further, the Potency in assay [3] and in [10] was 50.1 µM (active) in each case. Besides, in assay [5], the Potency result is “inactive”. Further, the call in [6], in assay [8], in assay [11], in assay [12], in assay [13] and in assay [14] was inactive. Further, the molecule was called inactive in [15] and in assay [16]. Also, the caspase-3 activation in [9] was 7.14%.
Take `COC(=O)C(c1ccccc1)C1CCCCN1` (centres undefined): the call in assay [1], in assay [2], in [6], in assay [7], in assay [8] and in [11] was inactive. For the same molecule, the result in assay [12], in assay [13], in assay [14], in [15], in assay [16] and in [17] was inactive. Moreover, the activity change, negative = cytotoxicity in assay [20] is -13.4%. Besides, the Potency entry in [3], in assay [4], in assay [5] and in assay [10] was “inactive” each time. For the same molecule, the caspase-3 activation in assay [9] was 0.101%.
